# D1 antagonist: Antagonist of Human D 1 Dopamine Receptor: qHTS | HEK293 TREx D1 cells, calcium flux, dopamine EC80; active compounds read low | 360,000 tested, 3.2% active | activity change, negative = inhibition, % at 10 µM | D(1A) dopamine receptor (Homo sapiens), P21728 | AID 504652, 2011; in the data active means activity change below about -30%; further: on the % scale 0 is the no-effect control and ±100 the full control effect
# Target sequence (P21728 whole entry, looked up): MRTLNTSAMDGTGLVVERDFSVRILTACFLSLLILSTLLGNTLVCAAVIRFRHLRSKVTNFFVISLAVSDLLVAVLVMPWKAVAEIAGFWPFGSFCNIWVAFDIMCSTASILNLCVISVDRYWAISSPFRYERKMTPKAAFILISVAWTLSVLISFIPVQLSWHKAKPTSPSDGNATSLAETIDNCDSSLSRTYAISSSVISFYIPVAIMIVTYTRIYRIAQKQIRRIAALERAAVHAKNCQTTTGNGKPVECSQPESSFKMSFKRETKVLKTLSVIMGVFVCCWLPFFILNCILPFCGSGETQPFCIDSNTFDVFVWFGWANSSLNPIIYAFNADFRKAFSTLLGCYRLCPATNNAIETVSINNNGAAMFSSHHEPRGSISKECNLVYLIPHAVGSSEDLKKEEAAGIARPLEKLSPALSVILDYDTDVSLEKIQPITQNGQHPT
#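 Antagonism measured as reduced calcium response to an EC80 dopamine addition following 180 s compound pre-read; cells were inducible HEK293 Trex D1 plated overnight at 30 C, read kinetically at 1 cycle/sec.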
# TRHR PAM: qHTS for Small Molecule Agonists and Allosteric Enhancers of Human TRH Receptor: Primary Screen for Enhancers; Thyrotropin-releasing hormone receptor (Homo sapiens), P34981; TRHR cells, fluo-8 calcium fluorescence, EC20 TRH enhancement; enhancement, % at 2 µM; 360,000 tested, 0.66% active; AID 493056, 2011; in the data active means enhancement above about 30%; further: 0% is about no effect
#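 Enhancer read-out: after compound pinning and an initial kinetic agonist-mode read, an EC20 of TRH (10 nM final) was injected and fluo-8 calcium signal (Ex 480/Em 530) followed at 1 s/cycle for 100 cycles in TRHR-expressing cells.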
# TRHR ag: qHTS for Small Molecule Agonists and Allosteric Enhancers of Human TRH Receptor: Primary Screen for Agonists; Thyrotropin-releasing hormone receptor (Homo sapiens), P34981; TRHR cells, calcium flux fluo-8, FDSS agonist mode; activation, % at 2 µM; 360,000 tested, 0.18% active; further: 0% is about no effect
#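 In this calcium-flux screen, cells bearing human TRHR are dye-loaded with fluo-8, baselined for 10 cycles, then exposed to library compounds; positive kinetic calcium responses during the agonist phase mark hits, with TRH as control.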
# D1 PAM: Potentiators of Human D1 Dopamine Receptor: qHTS | potentiation, % at 10 µM | 360,000 tested, 0.036% active | D(1A) dopamine receptor (Homo sapiens), P21728 | AID 504651, 2011 | HEK293 TREx D1 cells, calcium flux, dopamine EC20 potentiation; in the data active means potentiation above about 30%; further: 0% is about no effect
# D1 agonist: Allosteric Agonists of the Human D1 Dopamine Receptor: qHTS; 360,000 tested, 1% active; D(1A) dopamine receptor (Homo sapiens), P21728; HEK293 T-REx D1 cells, calcium flux, agonist mode; activation, % at 2 µM; further: 0% is about no effect
#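 Inducible HEK293 T-REx D1 cells, force-coupled to calcium signalling, were plated at 4000 cells/well with tetracycline and held overnight at 30 C. After no-wash calcium dye loading, compound-evoked calcium rise over 180 s flagged agonists.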
# * hit, by the source's call. Shown are actives, neighbours in structure and some others; about 4.7% of the full set was active somewhere. Unless noted, no stated cut-off is given here; in the data, active means activation above about 30%; inactive means the rest.
SMILES,D1 antagonist,TRHR PAM,TRHR ag,D1 PAM,D1 agonist
CN(C)S(=O)(=O)c1ccc(Cl)c(NC(=O)CSc2nnnn2-c2ccc(O)cc2)c1,-32*,11,-1,4,15
COc1ccc(C2/C(=C(/O)c3ccc(Br)cc3)C(=O)C(=O)N2C)cc1 (stereo not drawn),0,-5,0,0,5
O=C(Nc1ccc(F)cc1)c1sc(Cl)nc1-c1ccccc1,16,0,1,1,-1
O=C(Cc1nnc(-c2cc3ccccc3[nH]2)o1)Nc1cc(C(F)(F)F)ccc1Cl,5,-4,0,-4,1
O=C(NCc1ccccc1)C1=C[C@H](c2ccc(Br)cc2)C[C@H](OCc2ccc(CO)cc2)O1,2,-6,-1,-3,32*
CCOC(=O)N1CCN(C(=O)CNS(=O)(=O)c2c(C)cc(C)cc2C)CC1,13,33*,0,6,5
CCOC(=O)N1CCc2c(sc3c2c(=O)n(Cc2ccccc2)c(=O)n3Cc2c(F)cccc2Cl)C1,7,-5,0,-1,4
COc1ccc(CNC(=O)c2cc(-c3cccs3)nc3ccccc23)c(OC)c1,-46*,6,-2,-1,4
CNS(=O)(=O)c1cccc(C(=O)NCC(c2ccco2)N(C)C)c1 (stereo not drawn),-35*,-11,0,1,0
CC12CCC(=O)N1C(C(=O)Nc1ccccc1F)CS2 (stereo not drawn),6,0,1,5,-1
O=C(O)CCNC(=O)CCCn1nnc2ccccc2c1=O,-43*,-1,0,-1,1
NC(=O)NC(=O)COC(=O)c1cccc(S(=O)(=O)N2CCCCCC2)c1,-44*,3,0,-6,1
COc1ccc(NC(=O)C2CCCN(S(=O)(=O)c3ccccc3)C2)c(OC)c1 (stereo not drawn),9,33*,-1,-8,2
Cc1c(C(=O)NCc2ccccc2F)oc2ccccc12,-20,2,1,-8,1
Cc1cc(C(=O)C(=O)Nc2nncs2)c(C)n1-c1ccc(Cl)cc1,-9,4,-1,-2,19
CSc1cccc(NC(=O)c2cnn(-c3ccc(F)cc3)c2-n2cccc2)c1,0,11,-2,-3,5
Nc1ccc(/C=C/C(=O)c2ccco2)cc1,7,5,21,0,72*
CN(C)CCN(Cc1ccco1)C(=O)c1oc2ccccc2c1NC(=O)COc1ccccc1,-40*,4,2,-13,16
Cc1c(C(=O)N(Cc2ccc(N(C)C)cc2)CC2CCCO2)oc2ccc(Br)cc12 (stereo not drawn),-17,22,0,-2,-1
COc1ccccc1-n1nnnc1SCC(=O)N(C)C1CCS(=O)(=O)C1 (stereo not drawn),-38*,1,1,0,1
CCN(Cc1ccccc1)S(=O)(=O)c1ccc(C(=O)N(CCCN(C)C)c2nc3c(F)cccc3s2)cc1,10,0,1,3,5
Cc1nn2c(CN(C(=O)COc3ccccc3)c3ccccc3)nnc2c2ccccc12,0,40*,2,2,2
CC(OC(=O)Cn1[nH]c(=O)c2ccccc2c1=O)C(=O)Nc1ccc(F)cc1 (stereo not drawn),-30*,7,0,-7,6
COC(=O)C(C)(C)ONC(=O)Nc1ccccc1[N+](=O)[O-],-17,31*,0,-3,2
Cn1cc(/C=C(\C#N)C(=O)Nc2ncc(Cc3cccc(Cl)c3)s2)c2ccccc21,-10,-2,10,-10,25
SMILES,D1 antagonist,TRHR PAM,TRHR ag,D1 PAM,D1 agonist
CCN(CC)c1cc2c(cc1F)c(=O)c(S(=O)(=O)c1ccccc1)cn2Cc1ccccc1,-11,7,0,6,1
C=CCSc1nnc(N2C(=O)C(O)=C(C(=O)c3ccco3)C2c2ccccc2F)s1 (stereo not drawn),15,1,12,-2,27
O=C(CSc1nc2ccccc2o1)Nc1ccc(N2CCOCC2)cc1,-44*,1,0,-2,5
Cc1n[nH]c(=S)c2nn(-c3ccccc3)c(C)c12,-33*,-1,-1,-9,1
Cc1ccc(S(=O)(=O)N2CCN(C)CC2)cc1-c1nnc2c3ccccc3c(C)nn12,-33*,-3,-1,1,0
Fc1ccc(CNc2nc(-c3ccco3)cc(C(F)(F)F)n2)cc1,6,38*,0,0,6
CC(=O)c1ccc(NC(=O)COc2ccccc2C(=O)Nc2ccccc2)cc1,-61*,-2,1,-11,7
Cc1cc(CNC(=O)c2cc(COc3ccc(F)c(F)c3)on2)nn1C,-3,3,1,1,27
O=C1CC(c2c[nH]c3ccccc23)C(=O)N1c1ccccc1 (stereo not drawn),-34*,3,0,-6,-1
C#CCOCCOCCOCCNc1nc(N2CCN(C(=O)CCCCCCCCCCNC(=O)[C@H](CCCN=C(N)N)n3cc(C[C@@H](C)CC)nn3)CC2)nc(N2CCN(C(=O)CCCCCCCCCCNC(=O)[C@@H]([C@H](C)CC)n3cc(CCCCCN)nn3)CC2)n1,15,2,0,35*,6
CNCCCCOc1ccccc1-c1ccccc1,-48*,10,1,-6,38*
CNC(=O)CN1C(=O)COc2ccc(S(=O)(=O)N3CCC(C)CC3)cc21,-2,-4,1,-2,1
CC(C)/C=N/Nc1nc(-c2ccc(Br)cc2)cs1,-46*,2,0,-2,0
CCCNC(=O)N1CCCN(S(=O)(=O)c2ccc3c(ccn3CC)c2)CC1,3,0,0,-1,1
c1ccc(CSc2nnc(C3CCNCC3)o2)cc1,2,9,1,0,3
Cc1cc2c(s1)c1cnn(Cc3c(F)ccc(F)c3F)c(=O)c1n2C,4,-2,1,-3,0
COc1ccc(Br)cc1S(=O)(=O)N1CCOCC1,-10,-2,1,0,2
CN(C)C(CNC(=O)Cc1cccc(C(F)(F)F)c1)c1ccco1 (stereo not drawn),-48*,6,1,-2,5
COc1ccc(NC(=O)c2ccc3c(c2)c(C)c(C)n3Cc2ccc(F)cc2)c(OC)c1,-13,-2,0,1,4
COc1ccc(S(=O)(=O)c2cnc(SCC(=O)Nc3cc(F)ccc3C)[nH]c2=O)cc1Cl,5,12,0,0,-2
Cc1ccc(C(=O)c2sc(Nc3ccccc3)c(S(=O)(=O)c3ccccc3)c2N)c(C)c1,-2,0,1,-2,10
COc1ccc(C2CC(c3ccccc3)=NN2c2ccc(Cl)c(C(=O)O)c2)cc1 (stereo not drawn),-5,7,0,0,8
CCCN1CCN(CCCNC(=O)Cn2c(-c3cccs3)cc3ccccc32)CC1,-4,-1,0,0,6
CCN(CC)c1ccc(C(=O)OCc2cc(=O)oc3cc(O)ccc23)cc1,-33*,-6,0,-11,2
Cc1c(C(=O)NCc2ccccc2CN2CCCC2)oc2ccccc12,-43*,1,0,-17,0
O=C(c1ccc(NS(=O)(=O)c2ccccc2)cc1)N1CCCC1,-20,1,0,-1,2
CSc1nc(C)cc(Nc2c(C)cc(C)cc2C)n1,-17,-2,0,-2,4

# Screening results from PubChem.
